# Compounds with a hit are over-represented: about 7.4% of the library has one in this group of screens.
# Rab9 promoter act: qHTS Assay for Rab9 Promoter Activators. Huh7 Rab9 promoter-luciferase reporter, luminescence, 24 h. Potency, µM (titrated, usually from 9.22 µM), for inactives: at the top dose activation, negative = inhibition, most hits filed as activators. hit rate 2.8% among 320,000. AID 485297, 2010; note: % of control where 0% means no effect; nearly all actives have a fitted effect of over 60% in size
#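 Luminescence from Amplite-detected luciferase (10 minutes, ambient) reports Rab9 promoter activation. Before that, stable Rab9-luciferase Huh7 cells (1500/well, reduced-serum OP-MEM I plus 10% FBS) were exposed to compound for 24 hours at 37C.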
# SMN2 splice enh: qHTS Assay for Enhancers of SMN2 Splice Variant Expression; hit rate 2.8% among 210,000; Potency, µM (highest dose often 46.1 µM), without a hit: top-dose activity change, positive = activation, usual class: activators; HEK293 SMN2-luciferase splicing reporter, luminescence, 30-36 h; note: % of control where 0% means no effect; nearly all actives have a fitted effect of over 55% in size
#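 HEK293 cells carry an SMN2 […]–luciferase reporter in which exon 7 inclusion puts luciferase in frame. Cells were plated 10-12 h before compound addition, then incubated 30-36 h at 37C. ONE-Glo luminescence was read; sodium butyrate at 4.5 mM final served as control.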
# NPC1 promoter act: qHTS Assay for NPC1 Promoter Activators | Potency, µM (highest dose often 9.22 µM), inactives show at the highest dose activation, most hits filed as activators | AID 485313, 2010 | hit rate 2.4% among 320,000 | Huh7 NPC1 promoter luciferase reporter, 24 h; note: % of control where 0% means no effect; nearly all actives have a fitted effect of over 60% in size
#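 Luciferase expression driven by the NPC1 promoter was measured in stably transfected Huh7 cells after a 24 h compound incubation, using a luciferase reagent and a luminescence read.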
# ELG1 genotox: qHTS screen for small molecules that induce genotoxicity in human embryonic kidney (HEK293T) cells expressing luciferase-tagged ELG1. Potency, µM (top dose mostly 46 µM), for the others: top-dose activity change, positive = activation, hits mostly activators. hit rate 1.3% among 330,000. HEK293T ELG1-luciferase reporter, luminescence, 16 h; note: % of control where 0% means no effect; nearly all actives have a fitted effect of over 60% in size
#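 Reporter readout depends on ELG1 protein level, which increases with genetic stress. After 16 hr compound exposure at 37 °C, luciferase activity was quantified using ONE-Glo.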
# FLuc modulator: qHTS profiling assay for firefly luciferase inhibitor/activator using purifed enzyme and Km concentrations of substrates (counterscreen for miR-21 project); Potency, µM (titrated, usually from 57.5 µM), inactives show at the highest dose activity change, negative = inhibition, hits mostly inhibitors; purified FLuc, Km substrates, luminescence inhibition; hit rate 6.9% among 360,000; AID 588342, 2011; Luciferin 4-monooxygenase (Photinus pyralis), P08659;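 note: plate controls were vehicle for no effect and reference inhibitor for full effect; nearly all actives have a fitted effect of over 55% in size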
# Target sequence (P08659 whole entry, looked up): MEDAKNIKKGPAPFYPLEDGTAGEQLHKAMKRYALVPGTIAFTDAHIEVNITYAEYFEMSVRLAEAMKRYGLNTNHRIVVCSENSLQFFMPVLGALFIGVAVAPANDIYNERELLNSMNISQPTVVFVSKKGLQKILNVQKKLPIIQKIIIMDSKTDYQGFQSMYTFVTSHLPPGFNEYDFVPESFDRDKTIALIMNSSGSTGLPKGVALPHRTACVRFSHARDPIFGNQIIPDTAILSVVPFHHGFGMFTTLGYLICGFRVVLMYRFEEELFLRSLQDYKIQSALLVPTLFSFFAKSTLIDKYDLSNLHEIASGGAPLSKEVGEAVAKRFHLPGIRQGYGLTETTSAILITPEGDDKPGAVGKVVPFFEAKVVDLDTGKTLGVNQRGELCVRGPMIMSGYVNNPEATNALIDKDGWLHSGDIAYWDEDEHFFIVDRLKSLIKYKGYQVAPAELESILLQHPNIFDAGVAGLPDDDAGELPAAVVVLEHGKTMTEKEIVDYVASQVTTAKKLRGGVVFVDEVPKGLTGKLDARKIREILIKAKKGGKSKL
#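 Biochemical qHTS of compounds, final roughly 60 µM downward over six points, against 10 nM purified firefly luciferase using Km concentrations of substrates (10 uM D-luciferin, 10 uM ATP) in Tris acetate pH 7.5 buffer; luminescence output.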
# Starred values were filed as active, the others as inactive; ? = inconclusive; / = not tested or not shown; [ ] = remark or other dose. Calls come from the whole dose curve; as a rule, active = well fitted curve in the direction sought with a large enough effect; inconclusive = small, poorly fitted or top-dose-only effect, or another doubt; inactive = no such curve, though single readings can be large; an effect the other way counts as inactive or inconclusive. Potency is the fitted concentration of half-maximal effect.
SMILES,Rab9 promoter act,SMN2 splice enh,NPC1 promoter act,ELG1 genotox,FLuc modulator
COCCN1C(=O)/C(=C/c2ccc(N3CCCC3)cc2C)SC1=S,20%,/,0%,3%,4.8µM*
CCCc1ccc2oc(C(=O)N3CCCC3)c(C)c2c1,?,/,23%,?,21µM*
Clc1ccc(-c2nc3ccncc3[nH]2)cc1,?,11µM*,?,?,11µM*
CSc1ccccc1NC(=O)c1cc(CC(C)C)on1,?,?,?,21µM*,?
O=C(CCN1C(=O)/C(=C\c2cccs2)SC1=S)Nc1ccc(C(=O)O)cc1,-4%,/,-2%,12%,0%
O=C(Nc1ccc(N2CCOCC2)c(Cl)c1)C1CCCCC1,13%,-12%,18%,?,?
Cc1ccc(Nc2cccccc2=O)cc1,3.5µM*,/,?,?,15µM*
NC(=NC1CCCCC1)c1ccc(Cl)cc1,-2%,-11%,-3%,-12%,0%
Cc1ccc(C(=O)NCC(=O)NC2CCC(C)CC2)s1 (stereo not given),2%,/,0%,6%,2%
c1ccc(-c2ccccn2)nc1,-4%[46.1 µM],-9%,-3%[46.1 µM],-1%,3%
Cc1ccccc1-c1cncnc1N(C)Cc1ccco1,/,3%,/,/,/
COc1ccc(NC(=O)Cn2c(SCc3ccc(F)cc3)nc3cccnc32)cc1OC,/,/,/,/,2.7µM*
CC(C)OC(=O)c1ccc(COC(=O)c2cccc(-c3nnc(-c4ccccc4)o3)c2)cc1,2.5µM*,5µM*,2.2µM*,?,?
CCCOc1ccc(-c2nc(N3CCC(C)CC3)c3ccccc3n2)cc1,/,-10%,/,/,-5%
COC(=O)CC(NC(=O)c1ccc(C)cc1)c1ccccc1 (stereo not given),5%,-4%,2%,8%,3.8µM*
Cc1ccc(C)c(Cn2c(=O)cc(C)c3c(C)nn(C)c32)c1,/,/,/,/,-14%
CCOc1ccccc1NC(=O)CSc1nc2c(oc3ccccc32)c(=O)n1C(C)C,/,-6%,/,/,6%
CC(=O)c1ccc(OCc2cc(C(=O)NC(C)CCn3cccn3)no2)cc1 (stereo not given),4µM*,/,2.8µM*,18µM*,15µM*
COc1cc(NC(=O)/C=C/c2ccccc2[N+](=O)[O-])cc(OC)c1,25%,?,17%,0%,21µM*
O=C(CSc1nc(=O)n(CCN2CCOCC2)c2c1CCCC2)Nc1cccc([N+](=O)[O-])c1,0%,/,-2%,0%,7%
COc1ccccc1CNC(=O)Cc1csc2nc(-c3ccc(F)cc3)cn12,/,/,/,/,1%
COc1ccccc1N1CCN(C(=O)C2CCC(CNS(=O)(=O)c3ccc(NC(C)=O)cc3)CC2)CC1 (stereo not given),-3%,/,-4%,-3%,1%
CCOc1ccc(N2C(=O)/C(=C/c3ccccc3)N=C2SC)cc1,?,-11%,3.5µM*,?,-9%
O=C(CSc1ncc(CO)n1Cc1ccccc1)Nc1ccc(C(F)(F)F)cc1,/,/,/,/,-7%
O=C(Nc1ccc(-c2nc3cccnc3s2)cc1)c1ccc(Cl)nc1,0.71µM*,/,0.89µM*,10%,?
SMILES,Rab9 promoter act,SMN2 splice enh,NPC1 promoter act,ELG1 genotox,FLuc modulator
COc1ccc(-c2csc(NC(=O)c3c(C)noc3C)n2)cc1F,1%,/,0%,-7%,?
COc1cc(/C=C(\C#N)C(=O)Nc2ccccc2C(=O)O)cc(Cl)c1OC,-1%,2%,-9%,0%,27µM*
C/C(=N\Nc1nc2c(s1)CCCC2)c1ccccc1,3.5µM*,11µM*,?,?,1.1µM*
Cc1ccc(NC(=O)CCCC2CCCCC2)c(O)c1,?,/,?,?,8.5µM*
NC(=O)C1=C[C@H](c2ccc3c(c2)OCO3)C[C@H](OCc2ccc(CO)cc2)O1,?,/,?,?,15µM*
Cc1cccc(OCC(=O)Nc2ccc3c(C)cc(=O)oc3c2)c1,-3%,-2%,-1%,8%,2%
CC(C)(C)C(=O)Nc1nc2c(s1)CN(Cc1ccccc1)CC2,3.2µM*,?,?,?,?
CN(C)CCN(Cc1ccccc1)S(=O)(=O)c1ccc(-c2cc(C(F)(F)F)on2)s1,/,/,/,/,-2%
Cc1ccc(C(=O)/C=C/NNC(=O)c2ccccc2O)cc1,7%,/,10%,-5%,27µM*
C/C(=N\Nc1nc(C)cc(C)n1)c1ccc(N2CCOCC2)cc1,-13%,-11%,-10%,-7%,-14%
O=C(Nc1cccc(-c2cn3c(n2)SCC3)c1)c1ccc(Br)o1,0%,11%,0%,-1%,?
COC(=O)c1ccc(CSC2=NCCS2)cc1,?,18µM*,?,?,?
COc1ccc(-c2nc(SCC(=O)Nc3cccc(S(N)(=O)=O)c3)n[nH]2)cc1,25%,/,23%,12%,1.7µM*
Cc1[nH]c2ccccc2c1C1=NNC(=Nc2ccc(F)cc2)SC1,-3%,-38%,0%,-13%,-5%
COc1ccc(-c2csc(=NCCO)n2-c2ccccc2)cc1,9%,/,18%,13%,19µM*
COc1cc(C(=O)OCC(=O)Nc2ccc(SC(F)F)cc2)cc(OC)c1OC,-8%,-99%,-2%,-1%,1%
Cc1ccc(C(=O)O/N=C/c2c(C)nn(C)c2Cl)cc1,-6%,-1%,-1%,-3%,11µM*
COc1ccc(-n2nnnc2SCc2nc3ccccc3s2)cc1,?,-6%,14%,16µM*,11µM*
Cc1ccc(-c2nc3ncccc3o2)cc1NC(=O)c1ccc(-c2cccc(Cl)c2C)o1,/,-4%,/,/,-15%
COC(=O)c1ccc(NC(=S)NC2CC3CCC2C3)cc1 (stereo not given),23%,?,23%,6%,21µM*
Cc1ccc2nc(N(CCN3CCOCC3)C(=O)CCS(=O)(=O)c3ccccc3)sc2c1,?,/,?,?,-2%
CSc1ccc(NC(=O)Nc2cc(C)ccn2)cc1,0.45µM*,1.6µM*,0.5µM*,?,0.3µM*
CC1CCCCN1c1nc(-c2ccncc2)nc2ccccc12 (stereo not given),-5%,15%,-4%,-7%,0%
